Each compound was assayed on PC9 (assay: area under confluence curve of compound monotherapy; compare to DMSO control AUC of the same experiment (AUC (confluence x time, arbitrary))). Settings: 10 nM; DMSO control AUC in same experiment: 18385.
Protocol: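 compare to DMSO control AUC of the same experiment; Monotherapy arm of the osimertinib DTP screen: EGFR-mutant NSCLC cells were treated with the test compound alone at a fixed dose (highest dose with <50% inhibition of parental cells, or 1 uM), then switched to drug-free medium at the DTP stage. IncuCyte confluence was tracked and AUC computed in Prism. AUC scale depends on experiment duration, so each row carries the same-experiment DMSO control AUC (monotherapy activity = DMSO AUC minus monotherapy AUC). The monotherapy value is shared between screen formats.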

Compound	area under confluence curve
Cc1nc(-c2nc(-c3ccc(OC(F)(F)F)cc3)no2)nn1Cc1cccc(N2CCC(S(C)(=O)=O)CC2)c1	18100

Same assay, conditions: 10 nM; DMSO control AUC in same experiment: 19076

Compound	area under confluence curve
Cc1nc(-c2nc(-c3ccc(OC(F)(F)F)cc3)no2)nn1Cc1cccc(N2CCC(S(C)(=O)=O)CC2)c1	18900

Same assay, conditions: 100 nM; DMSO control AUC in same experiment: 21341

Compound	area under confluence curve
C[C@@]1(C(=O)Nc2ccc(F)nc2)CCCN1c1nc(Nc2cc(C3CC3)n[nH]2)c2cccn2n1	20100

Same assay, conditions: 100 nM; DMSO control AUC in same experiment: 27958

Compound	area under confluence curve
COC(=O)c1ccc([C@H]2c3[nH]c4ccccc4c3C[C@H](C(=O)OC)N2C(=O)CCl)cc1	27800

Same assay, conditions: 100 nM; DMSO control AUC in same experiment: 28334

Compound	area under confluence curve
CNC(=O)c1cccc(-c2ccc3c(N4CCOC[C@@H]4C)nc(N4CCOC[C@@H]4C)nc3n2)c1	24900

Same assay, conditions: 100 nM; DMSO control AUC in same experiment: 28684

Compound	area under confluence curve
CCN1CCN(Cc2ccc(Nc3ncc(F)c(-c4cc(F)c5nc(C)n(C(C)C)c5c4)n3)nc2)CC1 [Abemaciclib]	28400

Same assay, conditions: 100 nM; DMSO control AUC in same experiment: 30326

Compound	area under confluence curve
COC(=O)c1ccc([C@H]2c3[nH]c4ccccc4c3C[C@H](C(=O)OC)N2C(=O)CCl)cc1	27300

Same assay, conditions: 100 nM; DMSO control AUC in same experiment: 30578

Compound	area under confluence curve
CCN1CCN(Cc2ccc(Nc3ncc(F)c(-c4cc(F)c5nc(C)n(C(C)C)c5c4)n3)nc2)CC1 [Abemaciclib]	29700

Same assay, conditions: 100 nM; DMSO control AUC in same experiment: 30580

Compound	area under confluence curve
C[C@@]1(C(=O)Nc2ccc(F)nc2)CCCN1c1nc(Nc2cc(C3CC3)n[nH]2)c2cccn2n1	30100

Same assay, conditions: 100 nM; DMSO control AUC in same experiment: 44384

Compound	area under confluence curve
C/C=C/Cn1cc(-c2cc(OC)c(C(=O)N3CCOCC3)cc2OC)c2cc(C)[nH]c2c1=O	44600
O=C(NC[C@H](O)CN1CCc2ccccc2C1)c1ccnc(NC2CCC2)c1	43300

Same assay, conditions: 100 nM; DMSO control AUC in same experiment: 45737

Compound	area under confluence curve
COC(=O)c1ccc([C@H]2c3[nH]c4ccccc4c3C[C@H](C(=O)OC)N2C(=O)CCl)cc1	46100

Same assay, conditions: 100 nM; DMSO control AUC in same experiment: 49143

Compound	area under confluence curve
C[C@@]1(C(=O)Nc2ccc(F)nc2)CCCN1c1nc(Nc2cc(C3CC3)n[nH]2)c2cccn2n1	48900

Same assay, conditions: 100 nM; DMSO control AUC in same experiment: 88996

Compound	area under confluence curve
CCN1CCN(Cc2ccc(Nc3ncc(F)c(-c4cc(F)c5nc(C)n(C(C)C)c5c4)n3)nc2)CC1 [Abemaciclib]	88400

Same assay, conditions: 300 nM; DMSO control AUC in same experiment: 19507

Compound	area under confluence curve
CN1CCN(CCOc2cc(OC3CCOCC3)c3c(Nc4c(Cl)ccc5c4OCO5)ncnc3c2)CC1 [Saracatinib]	16000

Same assay, conditions: 300 nM; DMSO control AUC in same experiment: 22064

Compound	area under confluence curve
CN(C)CCCOc1ccc(-c2ccc3ncc4c(c3c2)n(C2CCOCC2)c(=O)n4C)cn1	22000

Same assay, conditions: 300 nM; DMSO control AUC in same experiment: 28243

Compound	area under confluence curve
CN1CCN(CCOc2cc(OC3CCOCC3)c3c(Nc4c(Cl)ccc5c4OCO5)ncnc3c2)CC1 [Saracatinib]	24000

Same assay, conditions: 300 nM; DMSO control AUC in same experiment: 28684

Compound	area under confluence curve
Cc1c[nH]c2nc(Nc3ccc(N4CCN(C)CC4)c(F)c3)nc(-c3cccc(CC#N)c3)c12	21400

Same assay, conditions: 300 nM; DMSO control AUC in same experiment: 29563

Compound	area under confluence curve
CN(C)CCCOc1ccc(-c2ccc3ncc4c(c3c2)n(C2CCOCC2)c(=O)n4C)cn1	30100

Same assay, conditions: 300 nM; DMSO control AUC in same experiment: 30008

Compound	area under confluence curve
Cc1c[nH]c2nc(Nc3ccc(N4CCN(C)CC4)c(F)c3)nc(-c3cccc(CC#N)c3)c12	29700

Same assay, conditions: 300 nM; DMSO control AUC in same experiment: 30604

Compound	area under confluence curve
CN(C)CCCOc1ccc(-c2ccc3ncc4c(c3c2)n(C2CCOCC2)c(=O)n4C)cn1	30300

Same assay, conditions: 300 nM; DMSO control AUC in same experiment: 43316

Compound	area under confluence curve
Cc1c[nH]c2nc(Nc3ccc(N4CCN(C)CC4)c(F)c3)nc(-c3cccc(CC#N)c3)c12	33700

Same assay, conditions: 1000 nM; DMSO control AUC in same experiment: 20567

Compound	area under confluence curve
Cc1cccc(-c2[nH]c(C(C)(C)C)nc2-c2ccc3nccnc3c2)n1	20400

Same assay, conditions: 1000 nM; DMSO control AUC in same experiment: 21594

Compound	area under confluence curve
Cc1cc2cc(C(=O)c3cnn(-c4cnc(Oc5c(F)cccc5F)cc4C)c3N)[nH]c2cc1NS(C)(=O)=O	18400
COc1nn(C)cc1Nc1nccc(-c2c[nH]c3c(NC(=O)[C@@H](C)N4CCN(C)CC4)cccc23)n1	20800
O=C([C@@H](Cc1cccc(C(F)(F)F)c1)NS(=O)(=O)c1cc(F)c2c(c1)CCNC2)N1CCCC1	20800

Same assay, conditions: 1000 nM; DMSO control AUC in same experiment: 22064

Compound	area under confluence curve
Cc1cccc(-c2[nH]c(C(C)(C)C)nc2-c2ccc3nccnc3c2)n1	21700
CCc1cc2c(cc1N1CCC(N3CCOCC3)CC1)C(C)(C)c1[nH]c3cc(C#N)ccc3c1C2=O [Alectinib]	16200
C[C@@H](Oc1cc(-c2cnn(C3CCNCC3)c2)cnc1N)c1c(Cl)ccc(F)c1Cl [Crizotinib]	21100

Same assay, conditions: 1000 nM; DMSO control AUC in same experiment: 27958

Compound	area under confluence curve
CN1CCN(c2nc(C3=C(c4c[nH]c5ccccc45)C(=O)NC3=O)c3ccccc3n2)CC1 [Sotrastaurin]	27000

Same assay, conditions: 1000 nM; DMSO control AUC in same experiment: 28684

Compound	area under confluence curve
COc1cc2nc(C)nc(N[C@H](C)c3cc(N)cc(C(F)(F)F)c3)c2cc1O[C@H]1CCOC1	28300

Same assay, conditions: 1000 nM; DMSO control AUC in same experiment: 29345

Compound	area under confluence curve
Cc1cc(Nc2ncnc3ccc(NC4=NC(C)(C)CO4)cc23)ccc1Oc1ccn2ncnc2c1 [Tucatinib]	29400

Same assay, conditions: 1000 nM; DMSO control AUC in same experiment: 30002

Compound	area under confluence curve
Cc1cc(Nc2ncnc3ccc(NC4=NC(C)(C)CO4)cc23)ccc1Oc1ccn2ncnc2c1 [Tucatinib]	30200

Same assay, conditions: 1000 nM; DMSO control AUC in same experiment: 30326

Compound	area under confluence curve
CCN(c1cc(-c2ccc(CN3CCOCC3)cc2)cc(C(=O)NCc2c(C)cc(C)[nH]c2=O)c1C)C1CCOCC1 [Tazemetostat]	29400

Same assay, conditions: 1000 nM; DMSO control AUC in same experiment: 30578

Compound	area under confluence curve
Cc1nc2nc(C)c(O[C@@H]3CCN(c4ccc(-c5ccc(CN6CCOCC6)nn5)cc4)C3)c(C)n2n1	30800
Cc1[nH]nc(C(F)(F)F)c1Cc1sc2c(c1C(=O)N1C[C@](C)(O)CO1)c(=O)n(C)c(=O)n2C(C)C	30100

Same assay, conditions: 1000 nM; DMSO control AUC in same experiment: 30580

Compound	area under confluence curve
CS(=O)(=O)N1CCN(Cc2cc3nc(-c4cccc5[nH]ncc45)nc(N4CCOCC4)c3s2)CC1	24700

Same assay, conditions: 1000 nM; DMSO control AUC in same experiment: 31239

Compound	area under confluence curve
O=C(CCCCCCC(=O)Nc1ccccc1)NO [Vorinostat]	29400

Same assay, conditions: 1000 nM; DMSO control AUC in same experiment: 31840

Compound	area under confluence curve
CCOC(=O)c1ccnc(CNCC(=O)N(CC)CCN(C)C)c1	30800

Same assay, conditions: 1000 nM; DMSO control AUC in same experiment: 43316

Compound	area under confluence curve
C[C@@H](c1ccc2nccn2c1)n1nnc2ncc(-c3cnn(C)c3)nc21 [Savolitinib]	43600

Same assay, conditions: 1000 nM; DMSO control AUC in same experiment: 48219

Compound	area under confluence curve
O=C(CCCCCCC(=O)Nc1ccccc1)NO [Vorinostat]	47800

Same assay, conditions: 1000 nM; DMSO control AUC in same experiment: 72888

Compound	area under confluence curve
CCn1cc(-c2cccc(C(F)(F)F)c2)c2sc(C(=N)NC3CCS(=O)(=O)CC3)cc2c1=O	73000

Reference: the supplement of paper PMC9794691
